We go through 30 compounds from ChEMBL document CHEMBL1157539, “Thousands of chemical starting points for antimalarial lead identification” (Nature, 2010).

What all share (format): functional
Assay [1] deals with Plasmodium falciparum. As to the kind of experiment: GSK_TCMDC: Inhibition of Plasmodium falciparum 3D7 in whole red blood cells, using parasite LDH activity as an index of growth. Test compounds present at 2uM.
The subject of assay [2] is Plasmodium falciparum. As to the kind of experiment: GSK_TCMDC: Inhibition of Plasmodium falciparum Dd2 in whole red blood cells, using parasite LDH activity as an index of growth. Test compounds present at 2uM.
Another assay deals with HepG2. In words: GSK_TCMDC: Percent inhibition of human HepG2 cell line. Test compounds present at 10uM.

The structures appear in SMILES notation.

Turning to `CCC(C)CN1CCN(c2ccc(NC(=O)c3cccs3)cc2)C(C)C1.O=C(O)C(F)(F)F` (stereo not given), the Inhibition is on record as 95% in the assay with Plasmodium falciparum [1], 95% with Plasmodium falciparum [2] and 0% with HepG2.

Turning to `CCc1cc2c3c(N)nc(N)nc3ccc2n1C(C)CC` (stereo not given), the Inhibition with Plasmodium falciparum [1] is recorded as 100%; in the assay with Plasmodium falciparum [2], 99%; in the assay on HepG2 it was 73%.

For `Fc1ccc2[nH]c(-c3ccc(-c4ccc(CN5CCC(CCN6CCCCC6)CC5)cc4)cc3)nc2c1.O=C(O)C(F)(F)F`, the Inhibition in the assay on Plasmodium falciparum [1] stood at 100%; with Plasmodium falciparum [2], 100%; with HepG2, 98%.

On to `Cc1nc(-c2cccc(Nc3nccc(NCC(O)c4ccccc4)n3)c2)cs1` (stereo not given), for which the Inhibition amounted to 99% in the assay with Plasmodium falciparum [1], 82% in the assay with Plasmodium falciparum [2] and 43% with HepG2.

Turning to `O=C(O)C(F)(F)F.c1ccc2[nH]c(-c3ccc(-c4ccc(CN5CCN(c6ccncc6)CC5)cc4)cc3)nc2c1`, the values for the Inhibition in the assay on Plasmodium falciparum [1], in the assay with Plasmodium falciparum [2] and with HepG2 were 100%, 100% and 48%, respectively.

With `CCCCNc1c(C(=O)OCC)c(C)nc2c1[nH]c1ccccc12`, the Inhibition in the assay with Plasmodium falciparum [1] was determined as 100%; in the assay on Plasmodium falciparum [2], 58%; in the assay with HepG2 it was 0%.

For `CCOc1cc(C(C)C)ccc1N1CCN(CCCCNC(=O)c2ccc(NC(=O)c3ccc(Cl)cc3)cc2)CC1`, the Inhibition in the assay with Plasmodium falciparum [1] was 100%; in the assay with Plasmodium falciparum [2], 97%; with HepG2, 28%.

`CCn1c(-c2nonc2N)nc2c(-c3cccc(NC(=O)Nc4ccccc4Cl)c3)ncc(OCCCN)c21.O=C(O)C(F)(F)F`: the Inhibition in the assay on Plasmodium falciparum [1] came out at 99%; in the assay on Plasmodium falciparum [2] it was 74%; with HepG2, 2%.

As for `Cc1cc2ncn(-c3nccc(NCc4cccnc4)n3)c2cc1C.O=C(O)C(F)(F)F`, the Inhibition stood at 99% in the assay with Plasmodium falciparum [1], 98% with Plasmodium falciparum [2] and 0% in the assay with HepG2.

Take `COc1cc(C(=O)Nc2nc3ccccc3[nH]2)ccc1OCC(=O)Nc1cccc(C(F)(F)F)c1`: the values for the Inhibition in the assay with Plasmodium falciparum [1], in the assay with Plasmodium falciparum [2] and in the assay with HepG2 were 100%, 33% and 33%, respectively.

Turning to `COc1ccc(-c2cccc(NC(=O)c3ccc(C#N)cc3)c2)cc1CNC(C)C.O=C(O)C(F)(F)F`, the Inhibition worked out at 100% in the assay on Plasmodium falciparum [1], 14% in the assay on Plasmodium falciparum [2] and 25% in the assay on HepG2.

As for `Cc1cccc2nc(-c3ccc(-c4cccc(CN5CCCC5CN)c4)s3)[nH]c12.O=C(O)C(F)(F)F` (stereo not given), the Inhibition in the assay with Plasmodium falciparum [1] is reported as 91%; in the assay on Plasmodium falciparum [2], 45%; in the assay with HepG2, 20%.

For `Cl.N=C(N)Nc1nc(-c2ccc(NC(=N)N3CCC[C@H]3CN3CCCC3)cc2)cs1`, the Inhibition in the assay with Plasmodium falciparum [1] was determined as 82%; in the assay with Plasmodium falciparum [2] it was 66%; in the assay with HepG2 it was 6%.

On to `COc1ccc(CNC2Cc3ccccc3C2)cc1-c1ccc(S(=O)(=O)NCCN2CCCC2)c(F)c1.O=C(O)C(F)(F)F`, for which the Inhibition with Plasmodium falciparum [1] is on record as 100%; in the assay with Plasmodium falciparum [2] it was 69%; in the assay with HepG2 it was 44%.

On to `Cc1c(CC(=O)NCCC2CCN(CCCCCNC(=O)/C=C/c3ccc(Cl)c(Cl)c3)CC2)sc2ccc(Cl)cc12`, for which the Inhibition is recorded as 92% in the assay with Plasmodium falciparum [1], 8% with Plasmodium falciparum [2] and 59% in the assay on HepG2.

For the compound `CCC(C)(C)c1ccc(OCCCC(=O)Nc2ccc(Cl)c([N+](=O)[O-])c2)c(C(C)(C)CC)c1`, the results for the Inhibition in the assay with Plasmodium falciparum [1], with Plasmodium falciparum [2] and with HepG2 were 92%, 88% and 0%, respectively.

On to `Cc1cccc2nc(-c3ccc(-c4cccc(NC(=O)c5ccncc5)c4)cc3)[nH]c12`, for which the Inhibition in the assay with Plasmodium falciparum [1] came to 98%; in the assay with Plasmodium falciparum [2], 8%; in the assay on HepG2, 46%.

With `Cc1ccc(N2C(=O)C3C(C2=O)C2(c4ccccc4)C(=O)C3(c3ccccc3)C(c3ccccc3)=C2c2ccccc2)c(C)c1` (stereo not given), the Inhibition with Plasmodium falciparum [1] was 96%; in the assay with Plasmodium falciparum [2], 96%; in the assay on HepG2, 3%.

On to `COc1ccc(NC(=O)[C@H](Cc2ccccc2)Nc2cc(C)nc(NCCOc3ccccc3)n2)cc1.O=C(O)C(F)(F)F`, for which the Inhibition in the assay with Plasmodium falciparum [1] worked out at 98%; with Plasmodium falciparum [2] it was 25%; in the assay on HepG2, 11%.

With `Nc1nc(O)c2c(n1)CCc1c(Br)cccc1-2`, the values for the Inhibition in the assay with Plasmodium falciparum [1], with Plasmodium falciparum [2] and in the assay with HepG2 were 97%, 0% and 66%, respectively.

`CCCCN(CCCC)CCCCCCNc1c2ccccc2nc2ccccc12.Cl`: the Inhibition in the assay with Plasmodium falciparum [1] was determined as 95%; in the assay with Plasmodium falciparum [2] it was 87%; in the assay with HepG2 it was 49%.

Regarding `Cc1cc(OCC2CCN(c3ncc(C(=O)NC4CC4)cc3Cl)CC2)ccc1F`, the results for the Inhibition with Plasmodium falciparum [1], in the assay on Plasmodium falciparum [2] and with HepG2 were 96%, 96% and 16%, respectively.

`COc1ccc(CCCc2nc(N)nc(N)c2-c2ccc(Cl)cc2)cc1`: the Inhibition with Plasmodium falciparum [1] stood at 94%; in the assay on Plasmodium falciparum [2], 0%; in the assay on HepG2, 65%.

As for `C=C[C@]1(C)C[C@@H](OC(=O)CNC[C@@H](O)CN2C[C@H](c3ccnc4ccc(OC)nc34)OC2=O)[C@@]2(C)[C@@H]3C(=O)CC[C@@]3(CC[C@@H]2C)[C@@H](C)[C@@H]1O`, the Inhibition was 89% with Plasmodium falciparum [1], 82% with Plasmodium falciparum [2] and 0% in the assay with HepG2.

With `COCCNCc1cccc(-c2ccc3nccc(Nc4cc(O)ccc4C)c3c2)c1`, the Inhibition in the assay on Plasmodium falciparum [1] is on record as 100%; in the assay on Plasmodium falciparum [2], 92%; in the assay on HepG2, 0%.

Take `CNc1ccc(CNCc2cccc(-c3ccc(-c4nc5cccc(C)c5[nH]4)s3)c2)cc1.O=C(O)C(F)(F)F`: the figures for the Inhibition in the assay on Plasmodium falciparum [1], with Plasmodium falciparum [2] and in the assay on HepG2 were 100%, 88% and 23%, respectively.

As to `COc1ccc2c(N/N=C/c3cccc([N+](=O)[O-])c3)cc(C)nc2c1`, the Inhibition is 100% in the assay on Plasmodium falciparum [1], 97% with Plasmodium falciparum [2] and 18% in the assay with HepG2.

As for `Cc1ccc(S(=O)(=O)N2CCN(C(=O)c3cc(-c4cccs4)n[nH]3)CC2)c(C)c1`, the Inhibition turned out to be 85% with Plasmodium falciparum [1], 81% in the assay on Plasmodium falciparum [2] and 0% in the assay with HepG2.

For the compound `COc1c(Br)cc(Br)cc1-c1ccc(CN2C3CCCC2CCC3)[nH]1.Cl`, the results for the Inhibition in the assay on Plasmodium falciparum [1], with Plasmodium falciparum [2] and with HepG2 were 88%, 83% and 42%, respectively.

Take `Cc1cc(O)c2c3c1C(=O)C=C1C3c3c(c(O)cc(O)c3C(=O)C1(C)C)C2=O` (stereo not given): the Inhibition was 98% in the assay with Plasmodium falciparum [1], 46% with Plasmodium falciparum [2] and 45% in the assay with HepG2.
